Each structure is given as a SMILES string. Compounds without any hit were thinned out: in the full panel of roughly 83,000, 20% have a hit.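 Results are percent growth after 48 hours of single-concentration exposure. 100 means growth as in untreated cells, lower positive values show inhibition; negative values down to -100 show cell death.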 Unmarked numbers belong to inactive results. Activity calls are given as the source filed them. The calls were made as follows: active = growth percent below 10; inactive = the rest.

One assay deals with MALME-3M melanoma. The experiment in a line: NCI-60 one-dose screen, 48 h (100 = growth as untreated, 0 = no growth, -100 = all killed). The settings on record: 10 µM unless noted.
For `CCOP(=O)(OCC)c1nc(-c2ccccc2)oc1NCc1cccnc1`, the growth was 100%.

For `C/C(=C(/c1ccc(Cl)cc1)c1ccc(OCCN2CCCC2)cc1)c1ccc(Cl)cc1`, the growth was 81.5%.

For `CC(C)=CCC[C@](C)(O)[C@H]1CC[C@]2(C)[C@@H]1CC[C@@H]1[C@@]3(C)Cc4nccnc4C(C)(C)[C@@H]3CC[C@]12C`, the growth is 66.4%.

As to `CC1=Nc2cnc(Nc3ccc(OCCN4CCCC4)cc3)nc2Nc2ccccc21`, the growth is 68%.

Another assay relates to MDA-MB-231 breast. The assay is described as above. Particulars: 10 µM unless noted.
`CCSc1nc(NC)c2cc(-c3ccc(C(F)(F)F)cc3)ccc2n1`: the growth was 90.3%.

Take `Cc1nc(-c2ccccc2)cc2c(O)c(C(=O)NN)[nH]c(=O)c12`: the growth was 102%.

For the compound `Cc1ccc(S(=O)(=O)N2CCCC2CO)cc1` (stereo not given), the growth was 100%.

`CCOC(=O)c1cc(-c2ccc([N+](=O)[O-])cc2)n(-c2ccc(C(=O)O)c(O)c2)c1C`: the growth was 80.7%.

With `COc1cc(CNS(=O)(=O)c2ccc(C)cc2)ccc1OCc1cn(-c2ccc(Br)cc2)nn1`, the growth was 103%.

For `O=C(/C=C/c1ccccc1)c1cccc(OCCCOc2cccc(C(=O)/C=C/c3ccccc3)c2)c1`, the growth is 97.4%.

`C=CCc1c(O)c(C(=O)/C=C/c2ccc(Cl)cc2)c(OC)c2ccoc12`: the growth was 49.4%.

As to `COc1ccc(-c2nc3c(c(-c4ccccc4)nn3-c3ccccc3)c(-c3ccc(N4CCOCC4)cc3)c2C#N)cc1`, the growth is 107%.

Turning to `O=C1/C(=C/c2ccc(Cl)cc2)COc2ccc(O)c(O)c21`, the growth was -17.8% (active).

Turning to `CN(C)c1ccc(Nc2cc(-c3cccc(OC(F)(F)F)c3)nc3ccc(N4CCCC4)cc23)cc1`, the growth is 12.3%.

With `O=C(c1ccc(-c2nc(CSc3nc4ccccc4s3)no2)cc1)N1CCSCC1`, the growth is 64.6%.

Turning to `N=C(N)c1ccc(-c2ccc(-c3ccc(Cl)cc3)s2)nc1`, the growth is -47% (active).

Consider `COC(=O)c1c2c(c(C)[n+]([O-])c1C)C(=O)C=C(NCc1ccc(OC)cc1)C2=O`, for which the growth was -6.3% (active).

As for `O=C1/C(=C/c2ccc(Cl)cc2)COc2ccc(O)cc21`, the growth was 86%.

Regarding `Cc1cccc2c1NC(=O)C2(c1ccc(O)cc1)c1ccc(O)cc1`, the growth was 86.3%.

As to `CN1CCN(Cc2ccc3c(NNC(=O)c4ccccc4)nc4cc(F)ccc4n23)CC1`, the growth is 43.2%.

Regarding `COc1ccc2[nH]cc(-c3nc(-c4cn(C)c5c(Cl)nccc45)cs3)c2c1`, the growth was 48.2%.

Take `O=C(CCc1nnc(Cn2cnc3nc[nH]c3c2=O)o1)c1nc2ncccc2[nH]1`: the growth is 94.7%.

On to `CC1=Nc2cnc(Nc3ccc(OCCN4CCCCC4)cc3)nc2Nc2ccccc21`, for which the growth was 60.6%.

Turning to `Cc1nc2ncnc(Cl)c2[nH]1`, the growth was 103%.

With `CC(C)(C)[Si](C)(C)O[C@H]1C(=O)C=CN2CC=C[C@@H]12`, the growth is 105% [100 µM].

As for `c1cnc2[nH]cc(-c3csc(-c4cn(CCCN5CCOCC5)c5ccccc45)n3)c2c1`, the growth was 27.1%.

As for `Cc1ccccc1Cn1cnc2ccc(-c3cc(NC(=O)c4ccc(NC5CCN(C)CC5)cc4)n[nH]3)cc21`, the growth is 61.3%.

Consider `COC(C(=O)[C@@H](O)[C@@H](C)O)[C@@H]1Cc2cc3cc(O[C@H]4C[C@@H](O[C@H]5C[C@@H](O)[C@H](O)C(C)O5)[C@H](O)C(C)O4)cc(O)c3c(O)c2C(=O)[C@H]1O[C@H]1C[C@@H](O[C@H]2C[C@@H](O[C@H]3C[C@@H](OC)[C@H](O)C(C)O3)[C@@H](O)C(C)O2)[C@H](O)C(C)O1` (stereo not given in full), for which the growth was 43.2%.

In the case of `Cc1cc(Cl)ccc1Nc1nc(C(F)(F)F)ccc1C(=O)N/N=C/c1ccc([N+](=O)[O-])cc1`, the growth was -51.5% (active).

On to `COc1cc(N2C(=O)[C@H](O)C2c2ccc(SC)cc2)cc(OC)c1OC` (stereo not given in full), for which the growth is 30.3%.

`Fc1cc2c(cc1Cl)N(c1ncnc3ccc(-c4cnc5[nH]ncc5c4)cc13)CC2`: the growth was 52.7%.

Regarding `COc1ccccc1NC(=O)Cn1cc(CN2CCN(c3ccnc4cc(Cl)ccc34)CC2)nn1`, the growth was 82.3%.

Turning to `COc1cc(CNC(=O)CCCC/C=C/C(C)C)ccc1OCc1nnc(Nc2ccc([N+](=O)[O-])cc2)o1`, the growth was 67.1%.

As for `O=C(NCCCN1CCOCC1)c1cccc(N2C(=O)/C(=C/c3ccc(F)cc3)SC2=S)c1`, the growth was 88.9%.

For the compound `O=C(CSc1nnc2n1S(=O)(=O)c1ccccc1N2c1ccccc1)Nc1nc2ccc(F)cc2s1`, the growth is 98.9%.
